In the library only some 4.6% were active in any assay of this set; here they are far more common.
FAS-TE inh – FAS thioesterase domain inhibitors, primary screen, biochemical, fluorescence intensity, uHTS; 0.67% of 360,000 active; inhibition, % at 15 µM; AID 602261, 2012; recombinant FAS-TE, OMFH fluorogenic substrate, fluorescence endpoint;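 active = compounds whose normalised, plate-corrected inhibition of enzyme fluorescence in the single-dose primary screen is 50% or more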;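 also: 0% = DMSO with enzyme and 100% = substrate without enzyme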
NR3A LBD binder – binders of NR3A ligand-binding domain, primary screen, biophysical, differential scanning fluorimetry, uHTS; AID 1259313, 2017; 2.5% of 340,000 active; Tm shift relative to glycine control, % at 25 µM; NR3A LBD differential scanning fluorimetry, Tm shift; 0% = protein alone, 100% = glycine-bound protein; Glutamate receptor ionotropic, NMDA 3A (GRIN3A) ligand-binding domain;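 active = melting temperature shift of at least 10% of the positive control shift, at one fixed dose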
ADAM10 inh – human ADAM10 inhibitors, primary screen, biochemical, QFRET, HTS | recombinant ADAM10, EDANS/DABCYL FRET peptide cleavage, 3 h | inhibition, % at 7 µM | 0.62% of 370,000 active | AID 720582, 2013;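 active = inhibition above a per-campaign cutoff equal to the mean of compounds falling between control-based bounds plus 3 SD, cut at about 20% in these data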;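 also: 0% = DMSO wells while the 100% control is not disclosed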
KLK7 zymogen act – proKLK7 zymogen activators, primary screen, biochemical, fluorescence intensity; purified proKLK7, EDANS-DABCYL substrate fluorescence; 100% is mature enzyme control, 0% vehicle; activation, % at 7 µM; 0.9% of 370,000 active; AID 652039, 2013;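 active = activation above the mean of all tested compounds plus 3 SD, computed per campaign excluding outliers beyond control limits, cut at about 13% in these data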
ADAM17 inh – ADAM17 inhibitors, primary screen, biochemical, QFRET; recombinant ADAM17, EDANS/DABCYL FRET peptide cleavage; inhibition, % at 6.95 µM; 0.83% of 370,000 active;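 active = inhibition above the mean of compounds lying between control limits plus 3 SD, set per campaign, cut at about 8.5% in these data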;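 also: 0% = DMSO-only wells as the low control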
proKLK7 act conf – proKLK7 zymogen activators, confirmation, biochemical, fluorescence intensity, triplicate. shares compounds with KLK7 zymogen act. purified proKLK7, EDANS-DABCYL substrate fluorescence; scaled: vehicle 0, mature enzyme 100. activation, % at 7 µM. 68% of 3,200 active;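 active = activation, as change over the incubation, above the mean of all tested compounds plus 3 SD, cut at about 13% in these data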
EDANS-DABCYL int – EDANS-DABCYL substrate optical interference, artefact control for kallikrein-7 zymogen activator project, biochemical, fluorescence intensity, high throughput | shares compounds with KLK7 zymogen act | no enzyme, 4 h; solvent 0%, active enzyme control 100% | activation, % at 7 µM | 80% of 3,200 active;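 active = activation above the all-compound mean plus 3 SD, ignoring values outside control-based bounds, cut at about 4.8% in these data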;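 also: value is the 4 h activation minus the activation read at time zero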
EDANS interf – EDANS fluorescence interference in dose response, no enzyme. 20% of 250 active. EC50, µM. shares compounds with KLK7 zymogen act. EDANS-DABCYL peptide fluorescence interference. AID 720493;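 active = compounds that raise the fluorescence signal in this interference counterscreen, with EC50 at or below 10 µM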;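 also: intact quenched peptide substrate alone read at 355 nm excitation and 520 nm emission; signal is fluorescence gain from T0 to T4 after four hours at room temperature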
An asterisk follows results filed as active; i = inactive; . = no result shown.

SMILES	FAS-TE inh	NR3A LBD binder	ADAM10 inh	KLK7 zymogen act	ADAM17 inh	proKLK7 act conf	EDANS-DABCYL int	others
Cc1cc2nc(-c3ccc[nH]c3=O)n(Cc3cccc(F)c3)c2cc1C	0	-2	i	1	-458	.	.
COC(=O)[C@]12C[C@H](CC(=O)N3CCOCC3)C(=O)N(CCc3ccc(OC)c(OC)c3)C1=C[C@H](COCc1ccccc1)O[C@@H]2C	.	.	-3	0	-3	.	.
O=C(Nc1cccc2c1[nH]c1ccccc12)C(F)(F)F	7	-11	-16	21*	-4	16*	12*	EDANS interf=i
CCCc1cc(NCCOCCO)n2c(nc3ccccc32)c1C#N	-8	.	i	45*	i	42*	27*	EDANS interf=>70
COc1ccc(CN2C(=O)CCCC2(C)c2nnnn2-c2ccc3c(c2)OCCO3)cc1 (stereo unspecified)	.	.	-7	0	-6	.	.
CCOC(=O)N1CCC(n2c(SCC(=O)NCc3ccccc3)nc3ccccc3c2=O)CC1	3	-2	-2	-1	-4	.	.
Cc1cc(Nc2cc(F)c(F)c(F)c2)cc(=O)n1-c1cc(F)c(F)c(F)c1	.	.	-10	0	-5	.	.
O=C(Nc1cccnc1)c1coc(=O)c2ccccc12	-3	2	-68	460*	-17	355*	343*
CSc1nc(N2CCOCC2)nc2ccc(C)cc12	2	-1	i	35*	-279	-31	-43
C=CCn1c(-c2cccs2)nc2nc3ccccc3nc21	-3	-1	i	22*	i	70*	82*
CCOC(=O)CC(=O)CSc1nc(N)c(C#N)c(-c2ccc(F)cc2)c1C#N	0	-4	-9	14*	-4	13*	13*
COc1ccc(NC(=O)c2cc3n(n2)C(C(F)(F)F)CC(c2ccc4c(c2)OCO4)N3)cc1OC (stereo unspecified)	19	-9	.	.	.	.	.
O=C(ONC(=O)C1C2C=CC(C2)C1C(=O)NOC(=O)c1ccccc1)c1ccccc1 (stereo unspecified)	-7	0	4	45*	1	0	-1
O=[N+]([O-])c1ccc2c(c1)CO[C@]21O[C@H](CCO)C[C@H](O)[C@H]1O	.	.	-13	0	-4	.	.
CC(C)c1cc(C(C)C)c(S(=O)(=O)N2CCC(c3cn4ccccc4n3)CC2)c(C(C)C)c1	.	.	-1	1	2	.	.
CCCCOCCCNC(=O)C[C@@H]1C(=O)N2CCCC3=C2[C@@]1(C(=O)OC)CCCC3	.	.	-2	0	-1	.	.
C[C@@H]1[C@@H](c2ccccc2)c2cc3ccccc3nc2-c2nc3ccccc3cc2[C@@H]1C(=O)N1CCCC1	.	.	2	0	2	.	.
CC(C)Oc1ccc(S(=O)(=O)N2CCCCCC2)c2ccccc12	.	.	-1	0	0	.	.
O=[N+]([O-])c1cccnc1N1CCN(Cc2ccc3c(c2)OCO3)CC1	22	-1	-7	0	-2	.	.
CC(=O)Nc1nc(-c2ccc(Br)s2)cs1	-3	-3	5	0	-1	.	.
COc1cccc(NC(=O)C(NCC(C)(C)CN(C)C)c2ccccc2)c1 (stereo unspecified)	-10	2	4	0	1	.	.
COc1cc2nc(Nc3ccc(F)cc3)nc(N)c2cc1OC	-1	9	-8	0	-10	.	.
CC(=O)Nc1ccc2cc3ccc(NC(C)=O)cc3nc2c1	-13	10*	i	17*	-408	34*	44*
CC1CC(NC(=O)c2cc3c(=O)n4ccccc4nc3n2C)CC(C)(C)C1 (stereo unspecified)	8	-8	i	-84	-203	.	.
N#Cc1c(NC(=O)COC(=O)c2nccnc2N)sc2c1CCCC2	-3	0	-153	17*	-50	16*	13*	EDANS interf=>70
SMILES	FAS-TE inh	NR3A LBD binder	ADAM10 inh	KLK7 zymogen act	ADAM17 inh	proKLK7 act conf	EDANS-DABCYL int	others
O=S(=O)(c1ccccc1)N1CCN(Cc2ccccc2C(F)(F)F)CC1	15	4	6	0	4	.	.
COc1cccc(C=Nc2ccccc2C(=O)Nc2nccs2)c1OC	13	-2	i	25*	-373	-65	-49
CC1=CC(=O)C(C(C)C)=C/C1=N\OS(=O)(=O)c1ccccc1	.	.	-2	.	0	.	.
COc1ccc(-c2noc(CNS(=O)(=O)c3ccc(NC(C)=O)cc3)n2)cc1	-6	1	-4	1	-4	.	.
CCCc1cc(=O)oc2c(CN3CCCC3)c(O)c(Cl)cc12	1	2	i	70*	i	64*	77*
COC(=O)C1=CNC=C(C(=O)OC)C1c1cccc(OC)c1	-7	-1	i	6	i	.	.
CCOc1cc(C2C(C(=O)N3CCCCC3)=C(C)NC3=C2C(=O)CCC3)cc(Br)c1O (stereo unspecified)	-1	1	-151	15*	-50	8	15*
COc1cccc(C(=O)Nc2cc(-c3cn4cccnc4n3)ccc2C)c1	-4	0	i	31*	i	12	-2
CCCCCC(=O)NC1CCCCN(Cc2ccccc2C)C1=O (stereo unspecified)	.	.	3	0	1	.	.
CC(C)CCNC(=O)COc1ccc2c(c1)C(=O)CC(C)(C)O2	-6	0	i	40*	-343	35*	47*
COC(=O)C(CC(C)C)NC(=O)c1cccs1 (stereo unspecified)	-4	1	-2	0	-5	.	.
COCc1cc(C)nc(OCC(=O)N/N=C/c2ccc(-c3cc([N+](=O)[O-])ccc3C)o2)c1C#N	20	1	-1	0	-2	.	.
CCN1CCN(c2cc(C)c3cc(NC(=O)c4ccc(C)c(C)c4)ccc3n2)CC1	2	-3	-11	29*	3	30*	24*	EDANS interf=i
O=C(Nc1ccc(OC(F)(F)F)cc1)Oc1ccccc1N1CCOCC1	7	3	4	1	1	.	.
